Experiments:
Test in all cases: thermal shift delta Tm vs DMSO control; higher = stronger stabilization (binding)
Conditions in all cases: 12.5 µM; protein concentration 2 µM
LOC_OS01G01410-cb001 = test system: LOC_OS01G01410-cb001
In short: (§1)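 Rice kinase domain constructs were expressed in E. coli, purified, and tested by differential scanning fluorimetry with compound added in DMSO. Each well of a 96-well plate held 19.5 μl of 2 μM kinase in 100 mM potassium phosphate pH 7.5, 150 mM NaCl, 10% glycerol and 5 × SYPRO Orange, and fluorescence was read from 25°C to 95°C at 0.05°C/s. The melting temperature shift is the mean of triplicates, taken against protein with DMSO alone after Boltzmann fitting.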

LOC_OS01G02750-cb003 = test system: LOC_OS01G02750-cb003
In short: as §1

LOC_OS01G10900-cb004 = test system: LOC_OS01G10900-cb004
In short: as §1

LOC_OS01G13800-cb001 = test system: LOC_OS01G13800-cb001
In short: as §1

LOC_OS01G14860-cb001 = test system: LOC_OS01G14860-cb001
In short: as §1

LOC_OS01G21960-cb002 = test system: LOC_OS01G21960-cb002
In short: as §1

LOC_OS01G39600-cb002 = test system: LOC_OS01G39600-cb002
In short: as §1

LOC_OS01G48390-cb002 = test system: LOC_OS01G48390-cb002
In short: as §1

LOC_OS01G51400-cb002 = test system: LOC_OS01G51400-cb002
In short: as §1

LOC_OS01G52050-cb004 = test system: T1, LOC_OS01G52050-cb004
T1 sequence (whole entry): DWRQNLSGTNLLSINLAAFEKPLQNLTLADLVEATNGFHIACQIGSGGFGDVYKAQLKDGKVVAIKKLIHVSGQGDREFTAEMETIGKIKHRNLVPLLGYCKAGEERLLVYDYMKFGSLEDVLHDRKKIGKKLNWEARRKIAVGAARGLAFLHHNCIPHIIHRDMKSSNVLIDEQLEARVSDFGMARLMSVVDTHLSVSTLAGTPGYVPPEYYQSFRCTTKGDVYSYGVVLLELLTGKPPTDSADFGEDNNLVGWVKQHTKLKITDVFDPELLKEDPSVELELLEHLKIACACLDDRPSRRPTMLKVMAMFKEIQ
In short: as §1

Compound	thermal shift delta Tm (LOC_OS01G01410-cb001)	thermal shift delta Tm (LOC_OS01G02750-cb003)	thermal shift delta Tm (LOC_OS01G10900-cb004)	thermal shift delta Tm (LOC_OS01G13800-cb001)	thermal shift delta Tm (LOC_OS01G14860-cb001)	thermal shift delta Tm (LOC_OS01G21960-cb002)	thermal shift delta Tm (LOC_OS01G39600-cb002)	thermal shift delta Tm (LOC_OS01G48390-cb002)	thermal shift delta Tm (LOC_OS01G51400-cb002)	thermal shift delta Tm (LOC_OS01G52050-cb004)
CC(C)N(CCC(=O)c1ccc2ccccc2c1)Cc1ccccc1	-0.06 °C	-5.16 °C	1.63 °C	-1.25 °C	-0.01 °C	0.24 °C	-2.79 °C	0.53 °C	-0.18 °C	-7.43 °C
O=C(NCc1ccccc1)c1csc(Nc2ccncn2)n1 [Thiazovivin]	0.06 °C	1.66 °C	2.94 °C	1.01 °C	3.98 °C	2.52 °C	0.44 °C	0.4 °C	0.24 °C	2.17 °C
C=CC(=O)Nc1cccc(Sc2nc(Nc3ccc(N4CCN(C)CC4)cc3)ncc2Cl)c1	3.81 °C	1.58 °C	5.27 °C	-0.1 °C	1.89 °C	0.88 °C	6.99 °C	7.06 °C	1.43 °C	4.22 °C
CN1CCN(c2ccc(OC(F)(F)F)c(Nc3ncc4c(n3)-c3c(c(C(N)=O)nn3CCO)CC4)c2)CC1	0.81 °C	1.85 °C	0.67 °C	-0.54 °C	0.5 °C	0.64 °C	0.04 °C	-0.15 °C	0.17 °C	1.03 °C
Cc1cc(CS(=O)(=O)c2ccccc2)cc(OCc2ccc(CN3CCC[C@@H]3CO)cc2)c1	0.31 °C	1.37 °C	0.19 °C	-0.27 °C	-0.13 °C	0.3 °C	-13.5 °C	0.65 °C	0.36 °C	-0.24 °C
CCNc1nc(Nc2cc(F)c(C(=O)N3CCOCC3)cc2OC)ncc1C(F)(F)F	0.11 °C	0.63 °C	0.25 °C	0.11 °C	1.18 °C	0.79 °C	0.15 °C	0.72 °C	0.2 °C	-0.2 °C
COCCOc1ccc2c(c1)ncn2-c1ccc2cccc(N3CCC(N)CC3)c2n1	0.39 °C	7.25 °C	1.08 °C	-0.56 °C	1.89 °C	3.75 °C	2.09 °C	0.21 °C	-0.08 °C	10.9 °C
N#Cc1c(NC(=O)c2cccc3ccccc23)sc2c1CCCC2 [JNK Inhibitor IX]	0.03 °C	1.54 °C	0.06 °C	0.52 °C	-0.15 °C	0.78 °C	-0.09 °C	-0.06 °C	0.19 °C	-0.13 °C
O=C(/C=C/c1ccc2ccccc2n1)c1ccncc1	0.4 °C	-1.2 °C	1.49 °C	0.45 °C	1.08 °C	2.15 °C	-0.61 °C	0.91 °C	0.46 °C	-0.48 °C
COc1cc(Nc2ncc3c(n2)-c2ccc(Cl)cc2C(c2c(F)cccc2OC)=NC3)ccc1C(=O)O [Alisertib (MLN8237)]	0.87 °C	0.27 °C	-0.01 °C	-0.04 °C	0.35 °C	-0.3 °C	3.62 °C	-0.18 °C	-0.33 °C	0.48 °C
COc1cc(N2CCN(C)CC2)ccc1Nc1nccc(-c2cn(C)c3cnccc23)n1	1.86 °C	0.45 °C	1.77 °C	0.56 °C	0.92 °C	1.48 °C	-0.38 °C	1.57 °C	0.19 °C	1.15 °C
Cc1cnc(NC(=O)Nc2cc(Br)c(C)cc2OC[C@@H]2CNCCO2)cn1	0.41 °C	0.39 °C	0.37 °C	-0.12 °C	0.81 °C	0.58 °C	0.24 °C	1.82 °C	0.02 °C	2.33 °C
COc1cc2nccc(Oc3ccc(NC(=O)C4(C(=O)Nc5ccc(F)cc5)CC4)cc3)c2cc1OC	1.63 °C	0.81 °C	0.73 °C	0.78 °C	1.07 °C	0.93 °C	1.5 °C	6.38 °C	0.3 °C	2.44 °C
CCN1CCN(Cc2ccc(Nc3ncc(F)c(-c4cc(F)c5nc(C)n(C(C)C)c5c4)n3)nc2)CC1	1.5 °C	2.83 °C	4.97 °C	-0.66 °C	7.4 °C	3.11 °C	0.45 °C	1.47 °C	0.13 °C	1.08 °C
O=C1CCc2c(Oc3ccc4c(c3)[C@@H]3[C@H](O4)[C@H]3c3nc4cc(C(F)(F)F)ccc4[nH]3)ccnc2N1 [Lifirafenib (BGB-283)]	1.01 °C	3.41 °C	2.3 °C	1.54 °C	5.38 °C	1.8 °C	0.61 °C	1.85 °C	0.55 °C	2.71 °C
Clc1ccc(Nc2nnc(Cc3ccncc3)c3ccccc23)cc1 [Vatalanib (PTK787) 2HCl]	0.99 °C	0.12 °C	-0.92 °C	0.36 °C	0.31 °C	0.21 °C	0.01 °C	0.44 °C	-0.2 °C	0.04 °C
CN1CCN(S(=O)(=O)c2ccc(-c3cnc(N)c(C(=O)Nc4cccnc4)n3)cc2)CC1	4.52 °C	1.3 °C	0.3 °C	0.58 °C	7.62 °C	1.87 °C	0.71 °C	0.96 °C	-0.02 °C	1.17 °C
Nc1ncnc2c1c(-c1cnc3[nH]ccc3c1)nn2C1CCCC1	1.35 °C	1.16 °C	2.01 °C	0.12 °C	1.82 °C	1.28 °C	0.43 °C	2.52 °C	0.19 °C	1.48 °C
Cc1nc(Nc2n[nH]c3c2CN(C(=O)N[C@H](CN(C)C)c2ccccc2)C3(C)C)c2sccc2n1	0.37 °C	2.46 °C	0.23 °C	-0.4 °C	4.22 °C	2.47 °C	0.6 °C	0.23 °C	0.28 °C	0.94 °C
NC(=O)Nc1cc(-c2cccc(F)c2)sc1C(=O)N[C@H]1CCCNC1	0.37 °C	5.35 °C	0.3 °C	0.24 °C	0.9 °C	3.38 °C	0.2 °C	0.65 °C	0.08 °C	11.6 °C
